Pf Dd2 growth = inhibitors of Plasmodium falciparum Dd2 growth; 120,000 compounds, 4.3% hits; P. falciparum Dd2 growth, SYBR Green, 72 h; Potency, µM (top dose mostly 28.9 µM), usual class: inhibitors; active = well fitted inhibition curve with a large enough effect; note: nearly all actives have a fitted effect of over 65% in size
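Infected erythrocytes (Dd2, 0.3% parasitemia, 2.5% hematocrit final) are added to compound in RPMI-1640/Albumax II medium, grown 72 h at 37C in low oxygen, then lysed with saponin/Triton-X containing SYBR Green and read by fluorescence.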
Numbers stand for hits. Only a selection was taken, and hits are over-represented in it overall.

Results for CC(C)(C)C1CCc2c(sc(NC(=O)c3ccc(Cl)cc3)c2C(=O)NCc2ccco2)C1 (configuration not stated) ?
Pf Dd2 growth: 5.6µM

Results for CS(=O)(=O)N1CCCN(C(=O)c2ccoc2)CCNC(=O)CC1c1ccccc1 (configuration not stated) ?
Pf Dd2 growth: inactive

Results for COc1ccccc1-n1cc(C(=O)NC2CCCN(C3CCCCCC3)C2)cn1 (configuration not stated) ?
Pf Dd2 growth: inactive

Results for CC1CCN(C(=O)C2CCN(c3nc(-c4ccccc4)nc4c3CCC4)CC2)CC1 ?
Pf Dd2 growth: inactive

What do the screens show for `Fc1ccc(-c2nc3nccc(-c4ccsc4)n3n2)cc1Cl`?
Pf Dd2 growth: inactive

What do the screens show for `CO[C@H]1C(=O)N(C(C)C)[C@H]1C1CCN(C(=O)c2cccc(C#N)c2)CC1`?
Pf Dd2 growth: inactive

Results for CCC(=O)N1CCN(c2nc3c(s2)CC(C(=O)NCc2cccc(OC)c2)CC3)CC1 (configuration not stated) ?
Pf Dd2 growth: inactive

How did O=C(NCc1ccc2c(c1)CCN2C(=O)c1ccc(F)cc1)c1c(F)cccc1F do in these assays?
Pf Dd2 growth: inactive

What do the screens show for `Fc1ccc2oc([C@H]3CCN(CC4CCCCC4)C3)nc2c1`?
Pf Dd2 growth: inactive

What do the screens show for `Cc1ccc(-c2cc3c(=O)n(CCNC(=O)c4cc(Cl)ccc4F)ccn3n2)c(C)c1`?
Pf Dd2 growth: inactive

What do the screens show for `CCc1cc(=O)n(CC(=O)Nc2ccccc2)c(-c2ccccc2)n1`?
Pf Dd2 growth: inactive

How did COc1ccc(C(=O)Nc2c(C(=O)c3ccc(F)cc3)oc3ccccc23)cc1 do in these assays?
Pf Dd2 growth: inactive

Results for Cc1ccc(C)c(CN2C(=O)c3ccccc3S(=O)(=O)c3ccc(C(=O)N4CCN(c5ccccc5)CC4)cc32)c1 ?
Pf Dd2 growth: 5.6µM

How did Cc1cc(N2CCC3(CCCN(C)C3=O)C2)c2ccccc2n1 (configuration not stated) do in these assays?
Pf Dd2 growth: inactive

Results for CCS(=O)(=O)c1ncc(Cl)c(C(=O)N(Cc2ccccc2)Cc2ccco2)n1 ?
Pf Dd2 growth: inactive

What do the screens show for `COc1ccc(C(=O)N2C[C@@H](Oc3ccccc3)C[C@H]2C(=O)N2CCOCC2)cc1F`?
Pf Dd2 growth: inactive

What do the screens show for `COCCNc1cc(N2CCN(C3CCCCC3)CC2)c2noc3c2c1C(=O)c1ccccc1-3`?
Pf Dd2 growth: 0.891µM

What do the screens show for `Cc1n[nH]c(C)c1S(=O)(=O)N(CC(=O)NC(C)c1ccccc1)c1ccc(C(C)C)cc1` (configuration not stated)?
Pf Dd2 growth: inactive

Results for O=C(c1ccccc1)N1CCC2(C1)C(=NC1CCCC1)NC(=O)N2c1cc(F)cc(F)c1 (configuration not stated) ?
Pf Dd2 growth: inactive

How did CNc1ncccc1C(=O)N1CCCN(Cc2ccc(F)cc2)C(C(C)C)C1 (configuration not stated) do in these assays?
Pf Dd2 growth: inactive

Results for Cc1[nH]c2ccc(F)cc2c1Cc1nc(C2CCOC2)no1 (configuration not stated) ?
Pf Dd2 growth: inactive

What do the screens show for `O=C(CC[C@H]1NC(=O)c2ccccc2NC1=O)Nc1ncc[nH]1`?
Pf Dd2 growth: inactive

How did Cc1cc(Nc2ccc(F)cc2F)nc(-n2nc(C)cc2C)n1 do in these assays?
Pf Dd2 growth: inactive

Results for COc1ccc(-c2cn3c(n2)CO[C@@H](CNS(C)(=O)=O)C3)cc1 ?
Pf Dd2 growth: inactive

How did CCOc1cccc(CC(=O)NCc2ccc3c(c2)CCN3C(C)=O)c1OCC do in these assays?
Pf Dd2 growth: inactive

What do the screens show for `COc1ccc(NC(=O)c2oc3ccc(S(=O)(=O)N4CCCCC4)cc3c2C)cc1Cl`?
Pf Dd2 growth: 11µM

How did CNC(=O)[C@H]1C[C@H](Oc2cccnc2)CN1S(=O)(=O)c1ccccc1 do in these assays?
Pf Dd2 growth: inactive

Results for Clc1ccc(C2Cn3nnc(-c4nc(-c5cccc(Br)c5)no4)c3CO2)cc1 (configuration not stated) ?
Pf Dd2 growth: inactive

Results for COc1cc(NC(=O)CCc2nc(-c3cccs3)no2)cc(OC)c1OC ?
Pf Dd2 growth: inactive

How did Cc1nnc2ccc(NCc3ccc(F)cc3)nn12 do in these assays?
Pf Dd2 growth: inactive

Results for COc1ccc(-n2nc(C3CCN(C(=O)Cc4ccccn4)CC3)[nH]c2=O)cc1 ?
Pf Dd2 growth: inactive

How did CN(CC1CCOCC1)C(=O)Nc1ccccc1C(F)(F)F do in these assays?
Pf Dd2 growth: inactive

What do the screens show for `COc1ccc(OC)c(CCNc2ncnc3onc(-c4ccc(Cl)cc4)c23)c1`?
Pf Dd2 growth: 11.2µM

How did O=C(NCc1ccc(F)cc1Cl)c1noc(-c2ccc3c(c2)OCO3)n1 do in these assays?
Pf Dd2 growth: inactive

Compound activity (PubChem)
